# Results taken from publication PMC7862700, “An all-to-all approach to the identification of sequence-specific readers for epigenetic DNA modifications on cytosine”.
# Assays:
# Test in all cases: DAPPL (digital affinity profiling via proximity ligation, sequencing); 10 mM Tris-HCl pH 7.5, 50 mM NaCl, 1 mM DTT, 4% glycerol, room temperature, 30 min; GST-TFs on glutathione beads, 16-mer random dsDNA library, 0.1% formaldehyde crosslink after washing; high values mean tight binding
# [1] = target: T1, FEV (Homo sapiens, UniProt Q99581 1-238); settings: protein: recombinant; tags: N-terminal GST; dsDNA, one strand shown
# T1 sequence: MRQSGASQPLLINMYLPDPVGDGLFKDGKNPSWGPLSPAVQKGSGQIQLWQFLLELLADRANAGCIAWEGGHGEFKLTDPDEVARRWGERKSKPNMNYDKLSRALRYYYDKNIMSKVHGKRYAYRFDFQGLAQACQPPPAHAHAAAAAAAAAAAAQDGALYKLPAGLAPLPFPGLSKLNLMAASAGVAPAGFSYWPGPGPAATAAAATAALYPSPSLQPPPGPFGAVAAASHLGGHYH
# Summary of the method: (§1)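 Sequencing on an Illumina NextSeq500 followed washing, crosslinking with 0.1% formaldehyde, proximity ligation (BsaI/T4 ligase, 1 h, 37 °C) and PCR amplification of pools that had been incubated for 30 min at room temperature with 200 nmole of a random double-stranded 16-mer DNA library in Tris/NaCl/DTT/glycerol buffer. Each pool held DNA-barcoded human transcription factors, expressed in yeast as GST fusions and captured on glutathione beads, plus a tag-only sample. Binding signal is a hexamer's read frequency for a factor divided by its frequency in the tag-only sample.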
# [2] = target: ETV5 (Homo sapiens, UniProt P41161 1-510); settings: protein: recombinant; tags: N-terminal GST; dsDNA, one strand shown
# Summary of the method: as §1
# [3] = target: HSF1 (Homo sapiens, UniProt Q00613 1-529); settings: protein: recombinant; tags: N-terminal GST; chain copies: 3; dsDNA, one strand shown
# Summary of the method: as §1
# [4] = target: T2, SPIC (Homo sapiens, UniProt Q8N5J4 1-248); settings: protein: recombinant; tags: N-terminal GST; dsDNA, one strand shown
# T2 sequence: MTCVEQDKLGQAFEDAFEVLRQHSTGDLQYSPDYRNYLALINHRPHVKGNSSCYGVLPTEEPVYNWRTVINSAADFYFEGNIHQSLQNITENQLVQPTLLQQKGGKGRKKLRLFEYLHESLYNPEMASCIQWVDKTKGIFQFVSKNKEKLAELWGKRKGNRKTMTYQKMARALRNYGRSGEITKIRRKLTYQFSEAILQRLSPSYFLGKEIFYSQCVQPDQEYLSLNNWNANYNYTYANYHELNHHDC
# Summary of the method: as §1
# [5] = target: ELF4 (Homo sapiens, UniProt Q99607 1-663); settings: protein: recombinant; tags: N-terminal GST; dsDNA, one strand shown
# Summary of the method: as §1
# [6] = target: T3, ELK4 (Homo sapiens, UniProt P28324-2 1-405); settings: protein: recombinant; tags: N-terminal GST; dsDNA, one strand shown
# T3 sequence: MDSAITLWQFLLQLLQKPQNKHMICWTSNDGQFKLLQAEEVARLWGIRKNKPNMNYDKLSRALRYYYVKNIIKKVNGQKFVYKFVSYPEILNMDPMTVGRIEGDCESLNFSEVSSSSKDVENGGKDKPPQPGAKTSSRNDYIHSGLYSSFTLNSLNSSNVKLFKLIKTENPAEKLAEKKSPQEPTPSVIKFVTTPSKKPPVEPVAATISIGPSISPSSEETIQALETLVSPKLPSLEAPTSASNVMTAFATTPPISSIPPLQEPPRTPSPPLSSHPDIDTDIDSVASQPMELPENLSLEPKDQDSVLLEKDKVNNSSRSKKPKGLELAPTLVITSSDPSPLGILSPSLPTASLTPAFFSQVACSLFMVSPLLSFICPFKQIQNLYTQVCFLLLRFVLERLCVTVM
# Summary of the method: as §1
# [7] = target: T4, ETV2 (Homo sapiens, UniProt O00321 1-342); settings: protein: recombinant; tags: N-terminal GST; dsDNA, one strand shown
# T4 sequence: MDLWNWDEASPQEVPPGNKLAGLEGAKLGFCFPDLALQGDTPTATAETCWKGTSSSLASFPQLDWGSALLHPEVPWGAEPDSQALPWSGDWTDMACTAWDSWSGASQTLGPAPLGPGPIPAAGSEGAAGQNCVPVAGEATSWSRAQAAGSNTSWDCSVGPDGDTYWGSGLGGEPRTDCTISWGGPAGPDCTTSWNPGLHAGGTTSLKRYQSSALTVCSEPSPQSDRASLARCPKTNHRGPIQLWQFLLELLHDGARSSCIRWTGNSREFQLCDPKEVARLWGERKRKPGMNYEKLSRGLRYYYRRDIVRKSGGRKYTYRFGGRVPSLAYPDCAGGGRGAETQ
# Summary of the method: as §1
# [8] = target: T5, ELF3 (Homo sapiens, UniProt P78545 1-371); settings: protein: recombinant; tags: N-terminal GST; dsDNA, one strand shown
# T5 sequence: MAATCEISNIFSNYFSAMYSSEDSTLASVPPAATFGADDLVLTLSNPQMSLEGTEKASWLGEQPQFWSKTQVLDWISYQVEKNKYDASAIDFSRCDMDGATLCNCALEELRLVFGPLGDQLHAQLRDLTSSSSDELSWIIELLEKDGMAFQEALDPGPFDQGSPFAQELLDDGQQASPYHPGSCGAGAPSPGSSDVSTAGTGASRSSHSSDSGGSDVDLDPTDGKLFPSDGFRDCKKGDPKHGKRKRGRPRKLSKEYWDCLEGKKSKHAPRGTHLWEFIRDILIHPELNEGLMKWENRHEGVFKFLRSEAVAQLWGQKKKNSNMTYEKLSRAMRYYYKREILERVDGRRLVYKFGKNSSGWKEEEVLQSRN
# Summary of the method: as §1
# [9] = target: CRX (Homo sapiens, UniProt O43186 1-299); settings: protein: recombinant; tags: N-terminal GST; dsDNA, one strand shown
# Summary of the method: as §1
# [10] = target: ETV1 (Homo sapiens, UniProt P50549 1-477); settings: protein: recombinant; tags: N-terminal GST; dsDNA, one strand shown
# Summary of the method: as §1
# [11] = target: T6, ERF (Homo sapiens, UniProt P50548 1-548); settings: protein: recombinant; tags: N-terminal GST; dsDNA, one strand shown
# T6 sequence: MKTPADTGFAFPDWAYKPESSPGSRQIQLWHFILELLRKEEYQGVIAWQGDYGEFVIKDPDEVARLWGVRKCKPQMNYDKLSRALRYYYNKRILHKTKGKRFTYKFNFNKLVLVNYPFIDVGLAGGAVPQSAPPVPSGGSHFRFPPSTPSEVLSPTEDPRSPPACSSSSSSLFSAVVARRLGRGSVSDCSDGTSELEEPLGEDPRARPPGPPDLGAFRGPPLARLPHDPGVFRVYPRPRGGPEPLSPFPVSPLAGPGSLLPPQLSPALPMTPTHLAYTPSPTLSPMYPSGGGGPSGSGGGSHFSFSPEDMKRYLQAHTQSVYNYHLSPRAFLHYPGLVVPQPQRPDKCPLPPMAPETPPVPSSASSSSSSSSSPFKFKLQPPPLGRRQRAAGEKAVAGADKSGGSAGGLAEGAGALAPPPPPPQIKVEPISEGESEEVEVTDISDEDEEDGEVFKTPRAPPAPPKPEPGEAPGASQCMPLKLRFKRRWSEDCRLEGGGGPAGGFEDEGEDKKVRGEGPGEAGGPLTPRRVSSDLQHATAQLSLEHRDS
# Summary of the method: as §1
# [12] = target: T7, ETV3L (Homo sapiens, UniProt Q6ZN32 1-361); settings: protein: recombinant; tags: N-terminal GST; dsDNA, one strand shown
# T7 sequence: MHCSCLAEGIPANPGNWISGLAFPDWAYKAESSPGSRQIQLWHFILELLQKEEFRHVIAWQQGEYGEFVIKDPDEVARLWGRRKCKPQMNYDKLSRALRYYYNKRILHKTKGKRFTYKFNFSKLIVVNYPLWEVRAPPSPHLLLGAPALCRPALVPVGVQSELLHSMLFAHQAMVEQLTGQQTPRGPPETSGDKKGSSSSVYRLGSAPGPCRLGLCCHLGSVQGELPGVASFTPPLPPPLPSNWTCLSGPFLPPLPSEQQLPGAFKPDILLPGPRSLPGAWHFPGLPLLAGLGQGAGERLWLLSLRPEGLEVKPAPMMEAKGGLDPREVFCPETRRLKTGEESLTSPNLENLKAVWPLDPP
# Summary of the method: as §1
# [13] = target: T8, ETS2 (Homo sapiens, UniProt P15036 1-469); settings: protein: recombinant; tags: N-terminal GST; dsDNA, one strand shown
# T8 sequence: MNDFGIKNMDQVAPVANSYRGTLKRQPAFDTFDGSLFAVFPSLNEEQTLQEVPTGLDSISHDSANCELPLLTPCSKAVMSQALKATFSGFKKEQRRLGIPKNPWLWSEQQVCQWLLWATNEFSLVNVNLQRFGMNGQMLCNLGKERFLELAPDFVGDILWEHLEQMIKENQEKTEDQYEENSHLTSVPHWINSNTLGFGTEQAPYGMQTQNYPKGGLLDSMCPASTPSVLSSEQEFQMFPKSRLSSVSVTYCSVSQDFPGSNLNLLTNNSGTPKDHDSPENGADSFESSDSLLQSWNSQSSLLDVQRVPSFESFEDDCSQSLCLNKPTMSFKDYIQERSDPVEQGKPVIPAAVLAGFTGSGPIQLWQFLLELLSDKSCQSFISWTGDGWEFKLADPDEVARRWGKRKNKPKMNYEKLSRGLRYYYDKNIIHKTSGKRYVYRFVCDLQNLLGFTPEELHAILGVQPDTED
# Summary of the method: as §1
# [14] = target: T9, SPDEF (Homo sapiens, UniProt O95238 1-335); settings: protein: recombinant; tags: N-terminal GST; dsDNA, one strand shown
# T9 sequence: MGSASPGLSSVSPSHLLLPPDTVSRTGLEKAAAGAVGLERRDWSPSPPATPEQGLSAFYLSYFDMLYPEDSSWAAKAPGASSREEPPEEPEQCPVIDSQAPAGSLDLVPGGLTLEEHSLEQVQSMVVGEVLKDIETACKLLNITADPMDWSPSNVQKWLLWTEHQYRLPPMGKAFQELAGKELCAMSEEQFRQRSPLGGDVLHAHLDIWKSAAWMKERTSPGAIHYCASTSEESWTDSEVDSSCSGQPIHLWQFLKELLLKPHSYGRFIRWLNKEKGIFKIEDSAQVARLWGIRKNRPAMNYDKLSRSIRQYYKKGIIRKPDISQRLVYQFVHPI
# Summary of the method: as §1
# [15] = target: T10, ETV7 (Homo sapiens, UniProt Q9Y603 1-341); settings: protein: recombinant; tags: N-terminal GST; dsDNA, one strand shown
# T10 sequence: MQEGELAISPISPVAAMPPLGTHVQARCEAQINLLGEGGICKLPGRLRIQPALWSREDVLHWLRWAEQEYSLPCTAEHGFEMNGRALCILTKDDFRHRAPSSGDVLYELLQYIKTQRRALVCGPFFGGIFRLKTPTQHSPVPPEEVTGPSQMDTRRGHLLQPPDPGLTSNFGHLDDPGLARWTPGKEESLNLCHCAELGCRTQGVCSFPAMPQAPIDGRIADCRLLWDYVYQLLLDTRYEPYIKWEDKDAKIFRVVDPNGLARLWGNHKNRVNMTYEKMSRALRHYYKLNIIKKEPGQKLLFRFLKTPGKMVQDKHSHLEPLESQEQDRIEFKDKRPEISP
# Summary of the method: as §1
# [16] = target: T11, ELF5 (Homo sapiens, UniProt Q9UKW6-2 1-255); settings: protein: recombinant; tags: N-terminal GST; dsDNA, one strand shown
# T11 sequence: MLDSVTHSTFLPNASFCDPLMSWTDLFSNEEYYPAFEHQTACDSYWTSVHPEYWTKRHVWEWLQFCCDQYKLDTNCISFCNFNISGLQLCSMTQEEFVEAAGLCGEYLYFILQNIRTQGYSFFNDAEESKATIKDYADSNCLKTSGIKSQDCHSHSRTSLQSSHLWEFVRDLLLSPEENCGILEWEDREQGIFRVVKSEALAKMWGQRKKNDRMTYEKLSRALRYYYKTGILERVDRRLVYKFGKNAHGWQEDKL
# Summary of the method: as §1
# [17] = target: T12, ETV3 (Homo sapiens, UniProt P41162-2 1-143); settings: protein: recombinant; tags: N-terminal GST; dsDNA, one strand shown
# T12 sequence: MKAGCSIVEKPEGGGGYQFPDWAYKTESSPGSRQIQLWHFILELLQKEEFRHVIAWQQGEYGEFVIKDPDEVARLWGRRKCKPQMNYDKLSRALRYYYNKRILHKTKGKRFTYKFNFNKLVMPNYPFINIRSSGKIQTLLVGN
# Summary of the method: as §1
# [18] = target: ETV6 (Homo sapiens, UniProt P41212 1-452); settings: protein: recombinant; tags: N-terminal GST; dsDNA, one strand shown
# Summary of the method: as §1
# Sequence of CRX (O43186 whole entry): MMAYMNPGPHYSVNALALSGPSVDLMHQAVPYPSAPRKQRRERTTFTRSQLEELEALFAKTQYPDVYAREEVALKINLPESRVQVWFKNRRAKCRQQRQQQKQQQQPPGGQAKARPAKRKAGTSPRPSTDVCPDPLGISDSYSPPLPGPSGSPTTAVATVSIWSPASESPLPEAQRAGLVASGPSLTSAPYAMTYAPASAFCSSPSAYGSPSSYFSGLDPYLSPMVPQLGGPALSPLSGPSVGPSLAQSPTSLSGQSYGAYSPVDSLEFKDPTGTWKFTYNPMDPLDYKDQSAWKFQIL
# Sequence of HSF1 (Q00613 whole entry): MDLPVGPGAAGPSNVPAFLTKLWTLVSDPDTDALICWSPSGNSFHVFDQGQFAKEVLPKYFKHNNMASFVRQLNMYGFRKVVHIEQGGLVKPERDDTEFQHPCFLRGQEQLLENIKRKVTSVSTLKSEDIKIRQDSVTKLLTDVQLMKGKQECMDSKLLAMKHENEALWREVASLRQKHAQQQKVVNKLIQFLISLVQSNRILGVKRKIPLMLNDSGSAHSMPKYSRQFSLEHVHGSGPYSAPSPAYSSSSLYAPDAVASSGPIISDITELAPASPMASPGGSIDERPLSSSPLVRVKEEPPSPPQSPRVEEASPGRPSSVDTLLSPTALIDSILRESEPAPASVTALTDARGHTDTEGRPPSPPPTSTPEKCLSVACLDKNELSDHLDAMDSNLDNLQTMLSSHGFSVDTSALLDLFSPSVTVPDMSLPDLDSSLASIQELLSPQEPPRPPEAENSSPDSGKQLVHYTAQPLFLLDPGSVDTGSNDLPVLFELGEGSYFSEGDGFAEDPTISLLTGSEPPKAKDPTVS
# Sequence of ETV6 (P41212 whole entry): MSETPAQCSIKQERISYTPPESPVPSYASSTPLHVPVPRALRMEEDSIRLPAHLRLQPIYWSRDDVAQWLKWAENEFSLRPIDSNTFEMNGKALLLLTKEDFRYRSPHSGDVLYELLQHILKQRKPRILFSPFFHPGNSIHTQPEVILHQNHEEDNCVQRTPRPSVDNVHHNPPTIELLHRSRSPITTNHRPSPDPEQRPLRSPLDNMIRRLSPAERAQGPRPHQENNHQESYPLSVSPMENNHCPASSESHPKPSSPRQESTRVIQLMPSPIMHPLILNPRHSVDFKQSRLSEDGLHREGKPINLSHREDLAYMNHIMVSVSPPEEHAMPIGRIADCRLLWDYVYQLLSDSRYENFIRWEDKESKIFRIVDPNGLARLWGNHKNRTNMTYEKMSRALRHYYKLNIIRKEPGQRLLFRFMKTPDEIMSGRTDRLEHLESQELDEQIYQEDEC
# Sequence of ELF4 (Q99607 whole entry): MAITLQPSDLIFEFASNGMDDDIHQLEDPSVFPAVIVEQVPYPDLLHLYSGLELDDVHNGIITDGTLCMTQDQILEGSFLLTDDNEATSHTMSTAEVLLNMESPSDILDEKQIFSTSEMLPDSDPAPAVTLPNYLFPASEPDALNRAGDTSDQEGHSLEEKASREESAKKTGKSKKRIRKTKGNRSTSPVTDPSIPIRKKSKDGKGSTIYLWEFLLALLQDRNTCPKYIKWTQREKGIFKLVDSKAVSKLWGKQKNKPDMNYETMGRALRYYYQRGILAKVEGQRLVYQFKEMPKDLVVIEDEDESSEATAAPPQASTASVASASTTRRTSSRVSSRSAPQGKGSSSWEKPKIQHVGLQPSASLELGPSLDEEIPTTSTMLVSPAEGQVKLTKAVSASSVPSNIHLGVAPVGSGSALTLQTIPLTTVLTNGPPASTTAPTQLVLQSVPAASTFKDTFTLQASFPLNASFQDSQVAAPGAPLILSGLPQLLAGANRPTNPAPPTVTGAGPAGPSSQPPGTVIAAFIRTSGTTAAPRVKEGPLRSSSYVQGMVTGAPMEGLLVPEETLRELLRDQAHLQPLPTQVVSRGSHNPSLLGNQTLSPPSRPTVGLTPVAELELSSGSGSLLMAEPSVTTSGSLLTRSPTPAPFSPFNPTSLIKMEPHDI
# Sequence of ETV5 (P41161 whole entry): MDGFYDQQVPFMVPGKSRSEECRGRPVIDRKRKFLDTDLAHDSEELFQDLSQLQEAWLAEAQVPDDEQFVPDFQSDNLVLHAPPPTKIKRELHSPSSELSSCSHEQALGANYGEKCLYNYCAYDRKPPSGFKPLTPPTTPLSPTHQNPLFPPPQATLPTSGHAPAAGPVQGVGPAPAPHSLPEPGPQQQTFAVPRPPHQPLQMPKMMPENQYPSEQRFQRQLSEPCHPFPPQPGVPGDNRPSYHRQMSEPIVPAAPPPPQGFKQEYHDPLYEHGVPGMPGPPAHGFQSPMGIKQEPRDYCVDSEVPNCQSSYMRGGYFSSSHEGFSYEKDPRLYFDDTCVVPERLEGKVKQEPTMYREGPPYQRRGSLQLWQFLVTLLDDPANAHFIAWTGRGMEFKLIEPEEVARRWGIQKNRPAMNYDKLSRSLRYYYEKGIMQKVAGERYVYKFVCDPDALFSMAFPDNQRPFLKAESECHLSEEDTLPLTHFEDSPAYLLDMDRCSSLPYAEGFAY
# Sequence of ETV1 (P50549 whole entry): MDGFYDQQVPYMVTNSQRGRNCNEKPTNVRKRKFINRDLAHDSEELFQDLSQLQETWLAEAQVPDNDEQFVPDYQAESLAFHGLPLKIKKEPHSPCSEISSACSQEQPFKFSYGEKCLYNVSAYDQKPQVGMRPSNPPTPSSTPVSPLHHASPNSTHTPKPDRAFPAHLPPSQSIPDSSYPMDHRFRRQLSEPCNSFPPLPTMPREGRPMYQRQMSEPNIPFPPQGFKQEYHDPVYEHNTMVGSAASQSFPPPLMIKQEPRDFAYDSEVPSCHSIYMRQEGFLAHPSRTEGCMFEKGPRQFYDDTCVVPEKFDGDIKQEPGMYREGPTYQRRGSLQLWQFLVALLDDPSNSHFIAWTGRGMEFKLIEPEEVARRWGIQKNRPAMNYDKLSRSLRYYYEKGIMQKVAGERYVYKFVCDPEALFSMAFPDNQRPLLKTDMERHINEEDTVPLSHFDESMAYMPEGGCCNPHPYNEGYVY
sequence,measurement,setting,value
AATAGA,binding signal,[1],"1.07 fold enrichment (6-mer frequency, TF over GST control)"
same,binding signal,[2],"1.07 fold enrichment (6-mer frequency, TF over GST control)"
same,binding signal,[3],"1.34 fold enrichment (6-mer frequency, TF over GST control)"
same,binding signal,[4],"1.02 fold enrichment (6-mer frequency, TF over GST control)"
same,binding signal,[5],"1.07 fold enrichment (6-mer frequency, TF over GST control)"
same,binding signal,[6],"1.1 fold enrichment (6-mer frequency, TF over GST control)"
same,binding signal,[7],"1.13 fold enrichment (6-mer frequency, TF over GST control)"
same,binding signal,[8],"1.07 fold enrichment (6-mer frequency, TF over GST control)"
same,binding signal,[9],"1.15 fold enrichment (6-mer frequency, TF over GST control)"
same,binding signal,[10],"1.07 fold enrichment (6-mer frequency, TF over GST control)"
same,binding signal,[11],"1.19 fold enrichment (6-mer frequency, TF over GST control)"
same,binding signal,[12],"1.16 fold enrichment (6-mer frequency, TF over GST control)"
same,binding signal,[13],"1.1 fold enrichment (6-mer frequency, TF over GST control)"
same,binding signal,[14],"1.05 fold enrichment (6-mer frequency, TF over GST control)"
same,binding signal,[15],"1.17 fold enrichment (6-mer frequency, TF over GST control)"
same,binding signal,[16],"1.11 fold enrichment (6-mer frequency, TF over GST control)"
same,binding signal,[17],"1.09 fold enrichment (6-mer frequency, TF over GST control)"
same,binding signal,[18],"1.17 fold enrichment (6-mer frequency, TF over GST control)"
